In PubChem BioAssay (NCI):
The panel holds about 79,000 compounds, 15% with a hit somewhere; the sample as a whole holds those more often. Activity calls are given as the source filed them. No stated cut-off is given here; in the data, active means growth inhibition above about 70%; inactive means the rest.

Assays:
[1] = NCI Yeast Anticancer Drug Screen. Data for the rad50 strain (AID 155);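 further: 0% = growth of vehicle-only cultures of the same strain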; details: S. cerevisiae rad50 strain growth inhibition; at 50.0 µM; active compounds read high
In short: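 A DNA repair-deficient yeast mutant serves as the test organism; compound-induced growth inhibition is calculated against vehicle-treated cells.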

[2] = NCI Yeast Anticancer Drug Screen. Data for the mec2-1 strain (AID 157); details: S. cerevisiae mec2-1 strain, at 50.0 µM, active compounds read high
In short: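 Cells of the genetically defined mec2-1 yeast strain are incubated with test compound. Inhibition of growth is calculated against vehicle-treated controls.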

[3] = NCI Yeast Anticancer Drug Screen. Data for the sgs1 mgt1 strain (AID 161);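 further: 0% = growth of cultures given vehicle only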; details: S. cerevisiae sgs1 mgt1 strain, at 50.0 µM, active compounds read high
In short: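 Read-out: growth inhibition vs vehicle controls. Cells: mutant yeast strain deficient in DNA damage repair.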

[4] = NCI Yeast Anticancer Drug Screen. Data for the cln2 rad14 strain (AID 165);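 further: 0% = growth equal to vehicle treated cultures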; details: S. cerevisiae cln2 rad14 strain, at 50.0 µM, active compounds read high
In short: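 The screen exposed genetically defined yeast (cln2 rad14) to test compounds and scored growth inhibition relative to vehicle-treated controls.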

[5] = NCI Yeast Anticancer Drug Screen. Data for the bub3 strain (AID 167); details: S. cerevisiae bub3 mutant strain, at 50.0 µM, active compounds read high
In short: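 Inhibition values come from growth of compound-treated mutant yeast normalised to vehicle-treated controls.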

[6] = NCI Yeast Anticancer Drug Screen. Data for the mlh1 rad18 strain (AID 175); details: S. cerevisiae mlh1 rad18 strain growth inhibition; at 50.0 µM; active compounds read high
In short: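 Compound-treated yeast growth, normalised to vehicle controls. Strain bears defined DNA repair mutations.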

Measured: growth inhibition

COc1ccc(/C(=N\NC(=O)NN)C(c2ccc(OC)cc2)C2(O)C(=O)Nc3c(Cl)cc(Cl)cc32)cc1 (centres undefined)
inactive: [1] 6.2% | [2] -7.75% | [3] -57% | [4] -16.8% | [5] 8.6% | [6] -10.2%

Cc1cc2c(c(C(=O)NCCC(=O)O)c1)Oc1c(cc(C)cc1C(=O)NCCC(=O)O)S2
inactive: [1] -26.9% | [2] -13.6% | [3] -8.2% | [4] 3.95% | [5] -44.1% | [6] -2.65%

COc1ccc(C(C#N)N2CCCCC2)cc1 (centres undefined)
inactive: [1] 21.6% | [2] -6.25% | [3] -13.5% | [4] 22.1% | [5] 7.05% | [6] 0.4%

CC(C)C1=CC(=Nc2ccc(N(C)C)cc2)C=CC1=O
inactive: [1] -1.35% | [2] 6.4% | [3] 9.5% | [4] -29.2% | [5] 18% | [6] -13.1%

ClC(c1ccccc1)(c1ccccc1)C(Cl)(c1ccccc1)c1ccccc1
inactive: [1] 45.9% | [2] 5.05% | [3] 24.1% | [4] 11.8% | [5] 4.6% | [6] 26.9%

N#CC1C2CCC(C2)C1CCCN (centres undefined)
inactive: [1] 18.4% | [2] -8.75% | [3] 6.55% | [4] -81.9% | [5] -8.05% | [6] -13.8%

NNC(N)=Nc1cccc2ccccc12
inactive: [1] -2.9% | [2] -7.5% | [3] 0.35% | [4] 15.7% | [5] 11.4% | [6] -18.6%

O=C(COc1ccc(Cl)cc1)Oc1c(Cl)cc(Cl)cc1Cl
active: [1] 96.4% | [2] 97.8% | [3] 98.7% | [4] 96.8% | [5] 98.2% | [6] 98%

c1ccc(C2=NCCc3cc4c(cc32)OCO4)cc1
inactive: [1] 3.35% | [2] 0.7% | [3] 7.8% | [4] 10.1% | [5] 13.2% | [6] 9.4%

CCOC(=O)C(CC(C)C)NC(=O)c1cnc2ccccc2c1 (centres undefined)
inactive: [1] 26.6% | [2] -0.7% | [3] 25.6% | [4] -13.8% | [5] 26.2% | [6] 21.9%

Cc1cc2c(cc1N)C(C)(C)CCC2(C)C
inactive: [1] -4.65% | [2] -18.2% | [3] 10.2% | [4] -24.9% | [5] -11.8% | [6] -18.1%

CCC=Nc1ccccc1CO
inactive: [1] 12.2% | [2] 8.5% | [3] -1.05% | [4] 30.3% | [5] -4% | [6] 5.4%

COC(=O)c1nc(N)nc(C(=O)OC)c1C(=O)c1ccc(Cl)cc1Cl
inactive: [1] 7.25% | [2] -0.6% | [3] -15.5% | [4] 3.6% | [5] -8.3% | [6] -3.25%

Clc1cccc(C2N3CCCCC3[C@@H]3c4[nH]c5ccccc5c4CCN23)c1 (some centres undefined)
inactive: [1] -0.75% | [2] -1.85% | [3] -1.95% | [4] 3.1% | [5] 10.9% | [6] 1.7%

CC(C)(N)CNc1ccccc1
inactive: [1] -0.55% | [2] -4.95% | [3] -9.85% | [4] -11.1% | [5] 15.7% | [6] -4.4%

COc1ccccc1C(O)(c1ccccc1OC)C1(O)CCCCC1
inactive: [1] -10.2% | [2] -2% | [3] -5% | [4] 13.8% | [5] -0.1% | [6] 1.15%

COc1ccc2ccccc2c1C(=O)/C=C/c1ccccc1
inactive: [1] 35% | [2] 33.6% | [3] 38.9% | [4] 47.8% | [5] 58.8% | [6] 39.4%

COc1cc(C=C2C(=O)OC(C)(C)OC2=O)cc(OC)c1OC
inactive: [1] 3.45% | [2] -22.1% | [3] -11.3% | [4] 24.3% | [5] -21.5% | [6] 9.05%

CN(C)/C=C/c1nnnn1-c1ccc(I)cc1
inactive: [1] 4.5% | [2] 12.9% | [3] 24.8% | [4] 7.45% | [5] 28.8% | [6] 34.6%

N=C(N)c1ccc(C(=N)N)cc1
inactive: [1] -16.4% | [2] -14.3% | [3] -20.3% | [4] -0.35% | [5] -0.75% | [6] -33.2%

COc1ccc(-c2cc(=O)c3cccc(CC(=O)O)c3o2)cc1OC
active: [1] 99.2% | [2] 99.2% | [3] 97.5% | [4] 98.8% | [5] 99.3% | [6] 99.2%

C[C@@H]1Nc2ccccc2[C@H]1C
inactive: [1] -25.6% | [2] -37.5% | [3] -53.1% | [4] 7.75% | [5] -42.6% | [6] -8.1%

Nc1ccc(O)cc1
inactive: [1] 15.2% | [2] 7.5% | [3] 39% | [4] 9.35% | [5] 3.45% | [6] 14.9%

Cc1cccc(Cl)c1NC(=O)NCCCN1CCOCC1
inactive: [1] 2.8% | [2] -14.9% | [3] 6.2% | [4] 14.1% | [5] -1.75% | [6] 6.45%

c1ccc2c3[n+](ccc2c1)CCC[n+]1ccc2ccccc2c1-3
inactive: [2] 38% | [4] 60% | [5] 18.3%
active: [1] 75.1% | [3] 85% | [6] 79%

CCCCN=C1NS(=O)(=O)c2ccccc21
inactive: [1] 15.5% | [2] -11.5% | [3] 13.2% | [4] -8.15% | [5] 0% | [6] -0.6%

COCCOCc1nc(C#N)c(N)o1
inactive: [1] -6.6% | [2] 2.6% | [3] -36% | [4] 13.8% | [5] -24% | [6] -66.2%

COc1ccc(N=Nc2c(C)c(C#N)c(=S)n(C3OC(COC(C)=O)C(OC(C)=O)C(OC(C)=O)C3OC(C)=O)c2-c2ccccc2)cc1 (centres undefined)
inactive: [1] -8.55% | [2] -8.9% | [3] -20.6% | [4] 9.05% | [5] 8% | [6] -5.1%

CCOP(=O)(c1ccccc1)C(C)C (centres undefined)
inactive: [1] -7.85% | [2] -0.5% | [3] -1.7% | [4] -40% | [5] -0.65% | [6] -0.2%

CCn1c(S)c(N=NC(=S)c2ccc3ccccc3n2)c2ccccc21
inactive: [1] 46% | [2] 18.9% | [3] 27.8% | [4] 23.4% | [5] 17.4% | [6] 11.5%

CCCCCCCCCC(O)CCCC(O)C(O)CCCCCCC(=O)O (centres undefined)
inactive: [1] 13.1% | [2] 15% | [3] 22.7% | [4] 17.5% | [5] -3.05% | [6] 37.6%

CC1(N)CC2CCC1C2 (centres undefined)
inactive: [1] -3.5% | [2] -1.25% | [3] 5% | [4] -14.2% | [5] -21.4% | [6] 2.75%

CS/N=C(/c1ccc(/C(=N/SC)N(C)C)cc1)N(C)C
inactive: [1] 0.9% | [2] -8.5% | [3] 8.8% | [4] -5.35% | [5] -24.4% | [6] 5.75%

O=C([CH-]C(=O)C(F)(F)F)c1ccccc1.O=C([CH-]C(=O)C(F)(F)F)c1ccccc1.O=C([CH-]C(=O)C(F)(F)F)c1ccccc1.[Ru+3]
inactive: [1] -11.2% | [2] -13.8% | [3] -11.5% | [4] -22.7% | [5] 9.8% | [6] 4.75%

CC(C)(C(=O)O)C(=O)O
inactive: [1] 6.9% | [2] 3.25% | [3] 0.6% | [4] 8.2% | [5] 21.4% | [6] 3.1%

COC(=O)[CH2][Ge]([c]1ccccc1)[c]1ccccc1.COC(=O)[CH2][Ge]([c]1ccccc1)[c]1ccccc1
inactive: [1] 15.8% | [2] 9.15% | [3] 37.3% | [4] -5% | [5] -12.2% | [6] -8.3%

N#CC1CCCC(CBr)C1 (centres undefined)
inactive: [1] -24.9% | [2] -43% | [3] -20.5% | [4] -23.7% | [5] -9.05% | [6] -26.7%

CN(CCNC(=O)NCCCCCCNC(=O)NCCN(C)c1ccccc1)c1ccccc1
inactive: [1] -6% | [2] -44% | [3] -6.7% | [4] -33.2% | [5] 3.45% | [6] -5.05%

O=C(NCCCCCCCCCCNC(=O)C12CC3CC(CC(C3)C1)C2)C12CC3CC(CC(C3)C1)C2
inactive: [1] -1.5% | [2] -5.15% | [3] 2.3% | [4] 14.7% | [5] -2.1% | [6] -14.5%
